Sensor-assay potency score (higher = more potent) data for 40 sequences are collected here from the OligoGym collection.
Also: reference of the scale not given here.

One assay addresses CDKL2. Nature of the assay: pooled miR-30 sensor sort-seq; sequence = guide strand. The settings on record: shRNA.
Take TAGTAACTTGATTTCTCGCATT: the sensor-assay potency score (higher = more potent) was -0.927. Same read-out and setting: in the case of TTAGATAAAGAAACATTTCTGG it was 0.295; in that of TTTAAATAGTTTATAATCCTTA, -0.355; in that of TTCAACTAAGGAATCATCTTTT, 0.409.

On to TAGATAAAGAAACATTTCTGGC, for which the sensor-assay potency score (higher = more potent) was -0.719. TTTCAGGCAACCTTACTCCAGC registered a sensor-assay potency score (higher = more potent) of -0.594.

In another assay the target is CDKN2B. The description is as above. The note with it: shRNA.
Regarding TTTTAGCATCTGTCGTCGCTTG, the sensor-assay potency score (higher = more potent) was determined as 0.0607. The same measure, in the same setting: in the case of TTGACTCCGTTGGGATCCGCGC it was -1.43; in that of TTTCTTAGTCTGACCTCTGCAC, 0.0018. Turning to TAGCATCTGTCGTCGCTTGCAC, the sensor-assay potency score (higher = more potent) was -0.163.

With AAACGGTTGACTCCGTTGGGAT, the sensor-assay potency score (higher = more potent) is -1.42. Still for that read-out and setting: in the case of TTCCAGGAGCTGTCGCACCTTC it was -0.732. TGCGCAGGTACCCTGCAACGTC yielded a sensor-assay potency score (higher = more potent) of -1.43. On the same count and under the same terms, in the case of TATTTCTTAGTCTGACCTCTGC it was -0.197.

Regarding TTGGAGTGAACGCATCGACTGC, the sensor-assay potency score (higher = more potent) was -0.833. Same read-out and setting: in the case of TTTAGCATCTGTCGTCGCTTGC it was 0.0347. Still for that read-out and setting: in the case of TAGTCTGACCTCTGCACCCTGA it was -1.07.

TTTTTCAGCAATCTTTTGGGAA had a sensor-assay potency score (higher = more potent) of -0.00426. Same read-out and setting: in the case of TTAACTGAGAGCCACTAGTTAT it was -1.26. Take TCCCGAAACGGTTGACTCCGTT: the sensor-assay potency score (higher = more potent) was -1.06.

Sequence AGGTACCCTGCAACGTCGCGGT showed a sensor-assay potency score (higher = more potent) of -1.5. Same read-out and setting: in the case of TGCACCGGTCGGGTGAGAGTGG it was -1.46; in that of TATAATGATCAAGCAACCCTGG, 0.0689; in that of TAAGAAAATAAAGTCGTTGTGG, 0.511. The same measure, in the same setting: in the case of TCATCCTGTGTAGTCTGCCTGC it was -0.705; in that of TAATTTACTGCATAAGTGCATC, -0.823. ATCATGCACCGGTCGGGTGAGA showed a sensor-assay potency score (higher = more potent) of -1.72.

TGTCGCACCTTCTCCACTAGTC came in with a sensor-assay potency score (higher = more potent) of -0.304. Same read-out and setting: in the case of TTTACTGCATAAGTGCATCTAT it was 0.135.

A further assay addresses CEACAM7. Described as above. The settings on record: shRNA.
For the sequence TAGAATTGTCTGGTTACTTCTT, the sensor-assay potency score (higher = more potent) was -0.107. Same read-out and setting: in the case of TCGATAGTTGGCATGCACCCTT it was -0.656; in that of TATCCTATAATTCGATAGTTGG, -0.535; in that of TATCTTTGTTCTCCACCGGATT, -1.29.

The sequence TAAAACCACAATATCTTTGTTC had a sensor-assay potency score (higher = more potent) of 0.0103.

TATATTGTCTCTCGACCGTTGT had a sensor-assay potency score (higher = more potent) of -0.124.

Turning to AATCATGATGCTGACAGCGGTC, the sensor-assay potency score (higher = more potent) was -0.463. On the same count and under the same terms, in the case of TTGACTTATATTTTTTACATAT it was -1.26; in that of TAGAGGTCTAACTCTAACAGGG, -0.585. In the case of ATATCTTTGTTCTCCACCGGAT, the sensor-assay potency score (higher = more potent) was -0.501.

With TTGTCTCTCGACCGTTGTGTGC, the sensor-assay potency score (higher = more potent) is -1.35.
